Compounds with a hit are over-represented: about 12% of the library has one in this group of screens.
G9a block: blocks human histone lysine methyltransferase G9a. Q96KQ7. G9a H3K9 monomethylation, AlphaScreen, 2 h. Potency, µM (highest dose often 102 µM), for inactives: at the top dose activity, negative = inhibition, hits mostly inhibitors. hit rate 8.8% among 350,000; note: % is set by controls: 0 for no effect and ±100 for the full control effect; nearly all actives have a fitted effect of over 75% in size
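AlphaScreen detection with an anti-monomethyl H3K9 antibody quantified product after a 2 h room-temperature reaction containing 500 nM biotinylated H3K9 peptide, 20 µM SAM and 20 nM enzyme, which had been preincubated 15 min with compound.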
L3MBTL1 block: inhibitors of human L3MBTL1; Q9Y468; AlphaScreen L3MBTL1–H3K9me1 peptide binding; Potency, µM (top dose mostly 57.1 µM), without a hit: at the highest dose activity, negative = inhibition, hits mostly inhibitors; hit rate 0.66% among 230,000; AID 485360; note: % is set by controls: 0 for no effect and ±100 for the full control effect; nearly all actives have a fitted effect of over 60% in size
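First, the protein-peptide complex forms for 30 min at room temperature (L3MBTL1 50 nM, biotinylated H3K9me1 peptide 75 nM). Next, compounds are pin-transferred and incubated 30 min. Finally, AlphaScreen beads are added and read after 30 min.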
JMJD2A Tudor inh: blocks the human JMJD2A Tudor domain; Potency, µM (top dose mostly 114 µM), without a hit: at the highest dose activity change, negative = inhibition, usual class: inhibitors; AID 504339; O75164; AlphaScreen JMJD2A-Tudor / H3K4me3 peptide binding; hit rate 4.4% among 390,000; note: % is set by controls: 0 for no effect and ±100 for the full control effect; nearly all actives have a fitted effect of over 50% in size
Target sequence (O75164 whole entry, looked up, the tested form may be a part): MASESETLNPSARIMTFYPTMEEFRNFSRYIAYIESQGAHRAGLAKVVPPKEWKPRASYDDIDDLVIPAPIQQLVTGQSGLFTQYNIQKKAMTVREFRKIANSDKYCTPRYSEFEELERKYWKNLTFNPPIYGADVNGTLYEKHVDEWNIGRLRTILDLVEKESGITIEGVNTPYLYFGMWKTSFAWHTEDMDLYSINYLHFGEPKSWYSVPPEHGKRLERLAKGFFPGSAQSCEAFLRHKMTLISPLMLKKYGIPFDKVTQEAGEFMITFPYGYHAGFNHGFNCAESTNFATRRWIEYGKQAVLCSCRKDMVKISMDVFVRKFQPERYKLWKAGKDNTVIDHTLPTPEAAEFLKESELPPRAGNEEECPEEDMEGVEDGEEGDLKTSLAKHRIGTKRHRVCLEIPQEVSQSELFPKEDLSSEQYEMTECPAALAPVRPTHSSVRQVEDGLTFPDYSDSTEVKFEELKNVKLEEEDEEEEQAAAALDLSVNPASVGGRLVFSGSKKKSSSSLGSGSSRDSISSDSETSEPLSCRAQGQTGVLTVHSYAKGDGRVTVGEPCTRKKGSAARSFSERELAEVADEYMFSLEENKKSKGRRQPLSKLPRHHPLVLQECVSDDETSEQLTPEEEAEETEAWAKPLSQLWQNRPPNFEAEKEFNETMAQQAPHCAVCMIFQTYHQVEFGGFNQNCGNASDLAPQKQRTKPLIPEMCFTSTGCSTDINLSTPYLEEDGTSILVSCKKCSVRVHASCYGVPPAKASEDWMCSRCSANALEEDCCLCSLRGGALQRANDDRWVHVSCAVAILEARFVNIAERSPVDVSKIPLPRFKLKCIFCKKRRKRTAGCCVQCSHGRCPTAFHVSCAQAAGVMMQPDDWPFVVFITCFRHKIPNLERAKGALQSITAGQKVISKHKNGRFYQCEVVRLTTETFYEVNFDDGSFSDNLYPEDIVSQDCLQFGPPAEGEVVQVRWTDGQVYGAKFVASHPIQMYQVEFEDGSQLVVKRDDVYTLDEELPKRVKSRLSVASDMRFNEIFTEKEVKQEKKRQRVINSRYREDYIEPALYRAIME
Sfp inh: blocks B. subtilis Sfp PPTase activity. Q9F4F7. Biochemical Sfp PPTase activity, qHTS. Potency, µM, without a hit: largest response in the series, negative = inhibition, actives largely listed as inhibitors. hit rate 3.5% among 310,000;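 note: the enzyme is Sfp with the accession as filed and its product quenches rhodamine fluorescence; 0% = enzyme reaction without inhibitor and -100% = no enzyme wells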
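Sfp 15 nM + cpd, 15 min RT; start w/ rhodamine-CoA 5 uM, BHQ-2-YbbR 12.5 uM (final); 50 mM Hepes pH 7.6, 10 mM MgCl2, 0.01% NP-40, 0.01% BSA; read 525/598 nm at 0 and 30 min.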
BAZ2B inh: blocks human BAZ2B. AID 504333. AlphaScreen BAZ2B-H3K14Ac peptide displacement. Potency, µM (highest dose often 114 µM), without a hit: top-dose activity change, negative = inhibition, actives largely listed as inhibitors. hit rate 4.4% among 360,000. Q9UIF8; note: % is set by controls: 0 for no effect and ±100 for the full control effect; nearly all actives have a fitted effect of over 60% in size
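AlphaScreen displacement of biotin-H3(5-23)K14Ac peptide (50 nM final) from BAZ2B (50 nM final) in PBS pH 7.4, 0.01% Tween-20; complex preformed 30 min RT, then compounds (top 110 uM) 30 min RT, beads 20 min dark.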
HP1b binding inh: inhibitors of HP1-beta chromodomain binding to methylated histone tails; hit rate 0.56% among 390,000; P83916; AlphaScreen HP1-beta / biotin-H3K9me3 peptide binding; AID 540317; Potency, µM (titrated, usually from 114 µM), inactives show at the top dose activity change, negative = inhibition, actives largely listed as inhibitors; note: nearly all actives have a fitted effect of over 70% in size
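HP1-beta protein (50 nM final) preincubated 30 min at room temperature with biotinylated H3(1-18)K9me3 peptide (50 nM) in PBS pH 7.4, 0.01% Tween-20, then compound added for 30 min. AlphaScreen streptavidin donor/nickel chelate acceptor beads (10 ug/mL final), 30 min dark, luminescence read.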
The depositor's hits bear a star; ? = inconclusive; . = no result given; ! = not active in a repeat; [ ] = another dose, or the depositor's remark. Calls come from the whole dose curve; as a rule, active = well fitted curve in the direction sought with a large enough effect; inconclusive = small, poorly fitted or top-dose-only effect, or another doubt; inactive = no such curve, though single readings can be large; an effect the other way counts as inactive or inconclusive. Potency is the fitted concentration of half-maximal effect.

SMILES	G9a block	L3MBTL1 block	JMJD2A Tudor inh	Sfp inh	BAZ2B inh	HP1b binding inh
Cc1ccc2c(C)c(C(=O)N(Cc3ccc(N(C)C)cc3)C3CCS(=O)(=O)C3)oc2c1 (configuration not stated)	.	?	25µM*	-18%	13µM*	?
CCc1ccc(OCC(=O)N/N=C\c2ccco2)c([N+](=O)[O-])c1	-12%[59 µM]	35µM*	?	-7%	45µM*	?
Cc1ccc(C(C)C)cc1OCC(=O)NC1CCCCCCC1	78%[59 µM]	32%	93%	.	71%	123%
O=C(NC1CCCC1)c1ccc2c(=O)n(Cc3ccccc3)c(SCc3ccccc3F)nc2c1	8%[59 µM]	.	-12%	.	2%	11%[57 µM]
S=c1[nH]nc(-c2ccco2)n1/N=C/c1cccc(Cl)c1Cl	1.4µM*	-6%	35µM*	1%	50µM*	-38%
COc1ccc(NC(=O)CC2C(=O)N(c3ccc(OC)cc3)C(=O)N2C(C)C)cc1 (configuration not stated)	56µM*	.	-18%	23%	?	31%
O=C(COC(=O)/C=C/c1cc(Br)ccc1F)Nc1ccc2[nH]c(=O)[nH]c2c1	?	-5%	-6%	.	0%	20%
CCc1cnc2c(c1SCC(=O)NCc1ccc(F)cc1)c(=O)n(C)c(=O)n2C	1%[59 µM]	.	-10%	.	1%	18%
COc1ccc(C(=O)Cn2c(=O)n3nc(CCn4nc(C)cc4C)nc3c3cc(OC)c(OC)cc32)cc1	2%[59 µM]	.	-9%	.	-8%	6%
CCCC(=O)NCCc1c2n(c3ccc(OC)cc13)Cc1ccccc1-2	33%[12.7 µM]	.	.	.	.	.
COc1ccc(-c2nnc(SCC(=O)Nc3c(C)cccc3C)nc2-c2ccc(OC)cc2)cc1	?	.	-36%	.	-14%	-1%
CCc1ccc(NC(=O)CC2C(=O)N(c3ccc(C)cc3)C(=O)N2C2CCCC2)cc1 (configuration not stated)	11%[59 µM]	.	-1%	.	-5%	17%
COc1ccccc1N1CCN(c2nc(N)c(C#N)c(CC#N)c2C#N)CC1	50µM*	-11%	?	-17%	-34%	18%
Cc1ccc(NC(=O)CN2C(=O)CNC2=O)cc1	-4%	.	-3%	8%	?	17%
NOCC(=O)O	6µM*!	19%	22µM*	.	?	16%
CCC(C(=O)NCCc1ccc(OC)c(OC)c1)n1nc(C)c2sc3ccccc3c2c1=O (configuration not stated)	0%[59 µM]	.	-16%	.	-5%	36%
Cc1cc(C)n2cc(CSc3nc4ccccc4[nH]3)nc2n1	20µM*	2%	-4%	10%	-8%	35%
COc1ccc(N2CCN(C(=O)Cn3nc(Cc4cccnc4)c4ccccc4c3=O)CC2)cc1	?	.	-24%	.	?	16%
Cc1cccc(OCC(=O)Nc2ccccc2N2CCCCC2)c1C	22%	19%	44%	.	38%	127%
COc1ccc(S(=O)(=O)N2CCC(n3c(C)nc4cccnc43)CC2)cc1Cl	0%[59 µM]	.	-6%	.	3%	56%
CCCn1cc(S(=O)(=O)c2cccc(Cl)c2)c(=O)c2cc(F)c(N3CCOCC3)cc21	0%[59 µM]	.	6%	.	-1%	47%
O=C(C1=C(c2ccccc2)C(=O)c2ccccc2C1=O)c1ccccc1	35µM*	?	22µM*	-9%	13µM*	?
CCC(C)NC(=O)c1nn(-c2ccc(C)cc2)nc1CO (configuration not stated)	6%[59 µM]	.	-20%	.	3%	9%
COc1ccc(NC(=O)CNCCC2=CCCCC2)cc1	-5%[12.7 µM]	.	-16%	3%	7%	1%
O=C1NC(=S)SC1=C1CCCCCC1	?	-12%	-19%	35µM*	?	10%
SMILES	G9a block	L3MBTL1 block	JMJD2A Tudor inh	Sfp inh	BAZ2B inh	HP1b binding inh
O=c1c2cn[nH]c2[nH]c(=S)n1-c1cccc(Cl)c1	32µM*	5%	-25%	-23%	-20%	35%
COc1cccc(C(=O)Nc2ccccc2C(=O)OCc2cc(=O)n3nc(C4CC4)sc3n2)c1	8%[59 µM]	.	-13%	.	-17%	3%
C(=N\Nc1nc(-c2ccccn2)nc2ccccc12)/c1ccccc1	-16%	-6%	?	-2%	50µM*	12%
COCOc1c2c(c(OCOC)c3c(OCOC)cccc13)/C(=N/N[S+](=O)([O-])c1ccc(C)cc1)C1=C2CCCC1	.	.	.	4%	.	.
COc1cc(NC(=O)C2CCCC2)c(OC)cc1Cl	-31%[59 µM]	6%	-4%	12%	-29%	36%
Cc1ccc(S(=O)(=O)c2nc(-c3cccs3)oc2N2CCC(C)CC2)cc1	?	.	?	.	?	-17%
COc1ccc(CC(=O)Nc2c(C(=O)N3CCN(c4ccccc4)CC3)oc3ccccc23)cc1OC	71µM*	.	?	10%	-39%[57.1 µM]	3%
O=C(c1ccc(-c2cccc(Cl)c2Cl)o1)N1CCOCC1	40µM*	3%	-12%	79µM*	-29%	11%
COC(=O)[C@@H]1C[C@H]1[C@@H](NC(C)=O)c1ccccc1	.	.	.	-15%	.	.
COc1ccccc1NC(=O)Cn1c(=O)n(Cc2ccc3c(c2)OCO3)c(=O)c2oc3ccccc3c21	-8%[59 µM]	.	-1%	.	-6%	33%
CCn1c(C)cc(/C=C2\NC(=O)N(CC(=O)Nc3ccc(F)cc3)C2=O)c1C	.	-23%	?	2%	?	-5%
COc1cc(C(C[N+](=O)[O-])c2c(C)[nH]c3ccccc23)ccc1O (configuration not stated)	?	-8%	?	1%	40µM*	-36%
Fc1ccc2[nH]c3c(c2c1)CN(C(=S)NCc1ccccc1)CC3	.	-8%	?	-25%	56µM*	-18%
CN1CCN(CCCCOc2ccccc2C=O)CC1	.	7%	4µM*	25µM*	22µM*	?
Cc1ccc(C)c(CN2CCCNC2=O)c1	45µM*	0%	-15%	50µM*	?	21%
